Results reported in PubChem BioAssay (EPA / NIEHS).
Active and inactive are the calls of the source. The calls were made as follows: active = hit-call score of the fitted dose curve at least 0.9, where 1 is the maximum; inactive = score below 0.9.

experiment: ATG_CMV_CIS: Attagene CIS-FACTORIAL HepG2 Assay for human CMV (Internal Marker) (AID 2282928); settings: HepG2 CMV promoter reporter, transcription factor profiling; actives raise or lower the signal;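 also: endpoint acts as a background internal control marker rather than a target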
In short: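 HepG2 cells transiently transfected with multiple cis-regulated reporter units; 24 h compound exposure. Reporter mRNA quantified by RT-PCR, 6-FAM primer-extension labeling, HpaI digestion and capillary electrophoresis; bidirectional fitting against DMSO baseline.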

Question: For `C=CC(=O)OCC(CO)(COCC(COC(=O)C=C)(COC(=O)C=C)COC(=O)C=C)COC(=O)C=C`, which AC50 is on record?
Answer: 2.97 µM (active)

Question: Which outcome does the source give for `FC(F)(F)C(F)(F)C(F)(F)Br` here?
Answer: inactive

Question: Which outcome does the source give for `COCC1CCC(CO)CC1` (centres undefined) here?
Answer: inactive

Question: Which AC50 does the source give for `C=COC(=O)C(C)(C)CCCCCC` here?
Answer: 159 µM (active)

Question: With `CCCCc1ccc2ccccc2c1S(=O)(=O)O` as the molecule, how does the outcome read?
Answer: inactive

Question: For `C=Cc1ccc(O)c(OC)c1`, which outcome is on record?
Answer: inactive

Question: For `FC(F)=C(F)C(F)(F)C(F)(F)C(F)(F)C(F)F`, which outcome is on record?
Answer: inactive

Question: With `NS(=O)(=O)O` as the molecule, how does the outcome read?
Answer: inactive

Question: Which AC50 does the source give for `O=C1c2ccc(O)c(O)c2C(=O)c2c(O)ccc(O)c21` here?
Answer: 4.28 µM (active)

Question: For `CCOC(=O)CN[C@@H](C(=O)N1CC[C@H]1C(=O)NCc1ccc(/C(N)=N/O)cc1)C1CCCCC1`, which outcome is on record?
Answer: inactive

Question: For `CC(C)CCOCCC(C)C`, which outcome is on record?
Answer: inactive

Question: Which outcome does the source give for `C=CC(=C)CC/C=C(\C)CCC=C(C)C` here?
Answer: inactive

Question: For `Cc1ccc(N=Nc2c(O)ccc3ccccc23)c(C)c1`, which outcome is on record?
Answer: inactive

Question: With `C=CC(=O)OCCN(CC)CC` as the molecule, how does the AC50 read?
Answer: 63.2 µM (active)

Question: Which outcome does the source give for `Cc1ccc(S(=O)(=O)O)cc1` here?
Answer: inactive

Question: Which outcome does the source give for `CCCCCCCCCCCCOC(=O)c1cc(O)c(O)c(O)c1` here?
Answer: inactive

Question: For `CCCCCCCCCCCCCCCC(=O)OC`, which outcome is on record?
Answer: inactive

Question: Which outcome does the source give for `CC1CCC(CO)CC1` (centres undefined) here?
Answer: inactive

Question: With `CCCCCC(C)OC(=O)COc1ccc(Cl)c2cccnc12` (centres undefined) as the molecule, how does the outcome read?
Answer: inactive

Question: With `FC(F)(F)N1C(F)(F)C(F)(F)OC(F)(F)C1(F)F` as the molecule, how does the outcome read?
Answer: inactive

Question: For `C/C=C/C(=O)C1=C(C)CCCC1(C)C`, which AC50 is on record?
Answer: 174 µM (active)

Question: Which outcome does the source give for `CCc1ccccc1O` here?
Answer: inactive

Question: For `CNNCc1ccc(C(=O)NC(C)C)cc1`, which outcome is on record?
Answer: inactive

Question: For `CCCCCCCCCCCC[N+](C)(C)CCCCCCCCCCCC`, which AC50 is on record?
Answer: 182 µM (active)
